PubChem BioAssay AID1778 (Sanford-Burnham Center for Chemical Genomics, 2009)
The campaign covered roughly 290,000 compounds. About 260 (0.09%) were called active. The entries come from a sample that favours actives as a whole. Entries with a potency or affinity are not part of this list. Unmarked numbers belong to inactive results. No stated cut-off is given here; in the data, active means inhibition above about 50%; inactive means the rest.

Target: Kappa-type opioid receptor (Homo sapiens) (UniProt P41145)
Test: KOR antagonists, beta-arrestin recruitment, cell-based, luminescence, uHTS (AID 1778)
Conditions: antagonist mode, active compounds read high; at 10 µM unless noted

Sequence of Kappa-type opioid receptor (Homo sapiens) (P41145 whole entry, looked up): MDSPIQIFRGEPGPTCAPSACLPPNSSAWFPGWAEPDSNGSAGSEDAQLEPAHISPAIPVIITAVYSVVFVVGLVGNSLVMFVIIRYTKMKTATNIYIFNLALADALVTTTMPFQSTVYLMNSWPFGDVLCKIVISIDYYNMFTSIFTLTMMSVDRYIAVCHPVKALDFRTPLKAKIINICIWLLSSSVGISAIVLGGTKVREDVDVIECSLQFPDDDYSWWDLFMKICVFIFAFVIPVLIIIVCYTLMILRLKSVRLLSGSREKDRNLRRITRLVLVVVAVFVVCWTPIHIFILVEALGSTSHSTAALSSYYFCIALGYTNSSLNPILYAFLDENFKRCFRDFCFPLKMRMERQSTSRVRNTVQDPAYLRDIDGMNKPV

Row | Compound | inhibition
1 | O=C(O)CC1(CC(=O)Nc2ccc(C(F)(F)F)cc2)CCCC1 | -5.5%
2 | C(=N\Nc1nc(-c2ccccn2)nc2ccccc12)/c1ccccc1 | 76.2% (active)
3 | Cc1nnc(Sc2cc(NCCO)c([N+](=O)[O-])c3nonc23)s1 | 17.1%
4 | CC(NC(=O)CN1CCCC1)C12CC3CC(CC(C3)C1)C2 (configuration not stated) | -12%
5 | CCOC(=O)C1(Cc2ccccc2)CCN(Cc2cc(OC)c3c(c2)OCO3)CC1 | -13.9% [at 20 µM]
6 | Cc1cccc(C)c1NC(=O)C(c1cccs1)N(Cc1ccco1)C(=O)Cn1nnc2ccccc21 (configuration not stated) | 53.4% (active)
7 | N#Cc1c(C(F)(F)F)cc(-c2ccc(Cl)c(Cl)c2)nc1SCCN1CCOCC1 | -29.4%
8 | CCOc1ccc(C(=O)/C=C/Nc2ccc(S(=O)(=O)N=C(N)N)cc2)cc1 | 1%
9 | Cc1ccc(NS(=O)(=O)c2cccc3cccnc23)c(Br)c1 | -14.5%
10 | Cc1cnc(C)c(N2CCN(Cc3nc(-c4ccccc4)no3)CC2)n1 | -15.2%
11 | C#CCOCCOCCOCCNc1nc(N2CCN(C(=O)[C@H](Cc3cc4ccccc4[nH]3)n3cc([C@@H](N)Cc4ccc(O)cc4)nn3)CC2)nc(N2CCN(C(=O)[C@H](Cc3cc4ccccc4[nH]3)n3cc([C@@H](N)CC(C)C)nn3)CC2)n1 | 51.3% (active)
12 | COCc1nnc(NC(=O)CCCOc2ccccc2OC)s1 | -4.2%
13 | Cc1cc(C)nc(-n2nc(C)cc2Nc2ccccc2)n1 | -25%
14 | Cc1ccc(OCc2ccccc2C)c([N+](=O)[O-])n1 | -33%
15 | COc1ccc(NC(=O)CCCN2C(=O)C(c3ccccc3)Oc3cccnc32)cc1OC (configuration not stated) | 7%
16 | C/C(=N/NC(=O)c1cc2ccccc2cc1O)c1ccco1 | 17%
17 | CCCc1ccc2oc(C(=O)N(C)CCn3ccnc3C)c(C)c2c1 | -19.1% [at 20 µM]
18 | COc1ccc(-c2nnc(NC(=O)c3ccc4c(c3)OCCO4)o2)cc1 | 29.6%
19 | CCC(=O)Nc1ccc(NC(=O)c2cccc3ccccc23)cc1 | -36.8% [at 20 µM]
20 | O=C(NC(NC(=S)Nc1cccc(C(=O)O)c1)C(Cl)(Cl)Cl)OCc1ccccc1 (configuration not stated) | 3.3%
21 | COc1ccccc1N1CCN(C(=O)c2cnn3cccnc23)CC1 | 24.4%
22 | CC1(C)Cc2c(c(-c3ccco3)nc3sc4c(NCC5CCCO5)ncnc4c23)CO1 (configuration not stated) | -42.4%
23 | CC1(C)CC(=O)C(N=Nc2cccc(S(=O)(=O)N3CCOCC3)c2)=C(O)C1 | -0.5%

Row | Compound | inhibition
24 | CC(CCc1ccccc1)NC(=O)COC(=O)c1ccc(S(C)(=O)=O)c([N+](=O)[O-])c1 (configuration not stated) | 18.3%
25 | Oc1ccc(N=Nc2c(O)ccc3ccccc23)cc1 | 32%
26 | CC(=O)Nc1ccc(S(=O)(=O)Nc2cccc3cccnc23)cc1 | -32.6%
27 | CSc1ccc(NC(=O)NCCCN2CCC(Cc3ccccc3)CC2)cc1 | -20.9%
28 | COc1ccc(C(=O)/C=C/C(=O)N(CC(=O)NC2CCCCC2)Cc2ccc(F)cc2)c(O)c1 | 33.1%
29 | O=Nc1ccc(O)c2ncccc12 | 7.2%
30 | COc1cc2c(cc1OC)CN(C(=O)CCNS(=O)(=O)c1ccccc1F)CC2 | 5.3%
31 | N=C1S/C(=C\c2ccco2)C(=O)N1c1ccc2c(c1)OCO2 | -11.9% [at 20 µM]
32 | Cc1sc2c(c1C)C(=O)NC(c1cccc(O)c1)N2 (configuration not stated) | 9.3%
33 | O=C(Cc1cccs1)Nc1ccccc1C(=O)O | 27.3%
34 | CCc1nnc(NC(=O)c2ccc3ccccc3n2)s1 | 0.1%
35 | O=C(Oc1c(Cl)cc(Cl)c2cccnc12)c1cccc([N+](=O)[O-])c1 | 99.6% (active)
36 | CN1/C(=C\C=C2/SC(=S)N(CC(=O)O)C2=O)C(C)(C)c2ccccc21 | 77.1% [at 20 µM] (active)
37 | COc1cc(/C=C/c2ccc3cccc(O)c3n2)cc(OC)c1OC | -5.8%
38 | CC(=O)c1cccc(NC(=O)COC(=O)c2ccc(S(C)(=O)=O)c([N+](=O)[O-])c2)c1 | 18.1%
39 | N#Cc1ccc(NC(=O)CSc2cn[nH]n2)cc1 | -56.1%
40 | S=c1sc2c(N3CCN(Cc4ccccc4)CC3)ncnc2n1-c1ccccc1 | -18%
41 | O=C(Nc1nnc(SCc2ccc(F)cc2)s1)c1cnccn1 | -29.3% [at 20 µM]
42 | CCn1c(O)c(N=NC(=S)NCC2CCCO2)c2ccccc21 (configuration not stated) | 60.6% (active)
43 | CCOC(=O)C(C(=O)OCC)c1cc(Br)c2noc3c2c1C(=O)c1ccccc1-3 | 68.5% (active)
44 | O=C(NNc1ccccn1)C(c1ccccc1)c1ccccc1 | 11.4%
45 | Cc1ccc2oc(Nc3nc(C)cc(C)n3)nc2c1 | 12.4%
46 | COc1ccc(/C=C/C(=O)OCC(=O)N2CC(=O)Nc3ccccc32)cc1S(=O)(=O)N1CCOCC1 | -27.5%

Row | Compound | inhibition
47 | CCOC(=O)c1c(CN2CCCCC2)n(C)c2ccc(OC)c(S(=O)(=O)c3ccccc3)c12 | 4.2%
48 | Cc1nc(Cl)c(Cl)n1CCOc1ccccc1 | -4.6%
49 | Cc1ccccc1C(=O)NC1CC2CCCC(C1)N2Cc1ccccc1 (configuration not stated) | -8.6% [at 20 µM]
50 | O=C1C(=O)N(CCCn2ccnc2)C(c2ccc(Br)cc2)/C1=C(\O)c1ccc2c(c1)OCCO2 (configuration not stated) | -11.2%
51 | COc1ccc(C(=O)/C=C/C(=O)N(CC(=O)NC2CCCCC2)Cc2cccs2)c(O)c1 | 26.6%
52 | COc1c(F)c(F)c(C(=O)O)c(Nc2ccccc2)c1F | 4.7%
53 | CCOC(=O)C1CCN(C(=O)c2ccccc2CCc2ccccc2)CC1 | 12.9%
54 | COc1ccc(N2CCN(C(=S)NC(=O)c3cccs3)CC2)c([N+](=O)[O-])c1 | 4.6%
55 | CCOc1ccc(/C=C2\SC(=S)N(C(C(=O)O)c3ccccc3)C2=O)cc1OC (configuration not stated) | 9.7%
56 | CCOC(=O)N1CCN(C(=O)COc2cccc3c2CCN(Cc2cccc(C)c2)C3=O)CC1 | 8%
57 | CCCN1C(=O)/C(=C\C=C2/Sc3ccccc3N2CCO)SC1=S | 17.8%
58 | Cc1nc2c(-c3ccccc3)c(C)[nH]n2c(=O)c1Cc1ccccc1 | -10.5% [at 20 µM]
59 | COc1ccc(CS(=O)(=O)/C(Cl)=C(/Cl)C(=O)Nc2ccc(OC)nc2)cc1 | 40.1%
60 | CC(=O)c1ccc(Nc2ccc([N+](=O)[O-])c3nonc23)cc1 | 37.3% [at 20 µM]
61 | COC(=O)C1c2ccccc2-c2ccccc21 | -7.3%
62 | Cc1ccc(N=Nc2ccc3ccccc3c2O)cc1 | 15.6% [at 20 µM]
63 | COc1cc(-c2nc3ccccn3c2/N=C/c2cccc(F)c2)ccc1O | -3.3%
64 | COc1cccc(C(=O)Nc2nnc(-c3cccs3)o2)c1 | -17.8%
65 | CN(C(=O)c1ccc(S(=O)(=O)c2cccc(Cl)c2)c([N+](=O)[O-])c1)C1CCCCC1 | -8.7%
66 | N=C1C(c2nc3ccccc3s2)=C(O)CN1CCCO | 5.8%
67 | O=S(=O)(Nc1cccc2ccccc12)c1ccccc1 | -10.6%
68 | CN1CCN(C(=O)c2ccc(COc3ccc(Cl)cc3Cl)cc2)CC1 | -29.5%
69 | Cc1ccc(NC(=O)c2ccc(Nc3c([N+](=O)[O-])cc([N+](=O)[O-])cc3[N+](=O)[O-])cc2)cc1 | 1.3%

Row | Compound | inhibition
70 | COc1cc(NC(=O)CN2C(=O)CN(C)C2=O)c(C)cc1[N+](=O)[O-] | -7.1%
71 | C#CCOCCOCCOCCNc1nc(N2CCN(C(=O)C(Cc3ccc(O)cc3)n3cc(C(N)CC(C)C)nn3)CC2)nc(N2CCN(C(=O)C(Cc3cc4ccccc4[nH]3)n3cc(C(N)Cc4ccc(O)cc4)nn3)CC2)n1 (configuration not stated) | 12%
72 | Cc1ccc(Nc2nc3c(c(=O)[nH]2)CCCC3)cc1 | -0.9%
73 | O=C(O)c1cc(Nc2cc(Cl)c3nonc3c2[N+](=O)[O-])ccc1O | -28%
74 | O=C1CC[C@@H](CN(Cc2ccccn2)Cc2nc(-c3ccc(C(F)(F)F)cc3)no2)N1 | 3.4% [at 20 µM]
75 | CCCCN(Cc1cc2cc(OC)ccc2[nH]c1=O)S(=O)(=O)c1ccc(C)cc1 | -44.3% [at 20 µM]
76 | CC(=O)/C(=N\Nc1ccccc1)Sc1cccc2cccnc12 | 13.9%
77 | C(=C\CSc1ncn[nH]1)/CSc1ncn[nH]1 | 0.4%
78 | Cc1cccc(C)c1NC(=O)C1CCCN1S(=O)(=O)c1ccccc1 (configuration not stated) | -40.1%
79 | Cc1cccc(N=Nc2ccc(O)c3ncccc23)c1 | 45.9%
80 | O=C(COc1ccccc1)N1CCN=C1SCc1ccc(F)cc1 | 2.9%
81 | COc1ccc(CN(C(=O)/C=C/C(=O)c2ccc(OC)cc2O)C(C(=O)NC2CCCCC2)c2ccncc2)cc1 (configuration not stated) | 8.2%
82 | COCCN=c1scc(-c2ccccc2)n1/N=C/c1c[nH]c2ccccc12 | 38.5%
83 | Cc1ccc(-c2ccc(C(=O)O)c(C)n2)cc1 | 21%
84 | C/C(=N\NC(=O)c1ccc(F)cc1)c1ccccn1 | 86.6% (active)
85 | CCOC(=O)c1cc2cc(CC(=O)c3ccc(OCC)cc3O)ccc2o1 | -2%
86 | CCC1CCCCN1C(=O)CSc1nc(N)cc(N)n1 (configuration not stated) | 0.8% [at 20 µM]
87 | COc1ccc(NC(=S)NC(NC(=O)c2ccc(Cl)cc2Cl)C(Cl)(Cl)Cl)c([N+](=O)[O-])c1 (configuration not stated) | 36.4%
88 | c1cncc(-c2cn(C[C@H]3CC[C@@H]([C@@H]4CC[C@H](Cn5cc(-c6cccnc6)nn5)O4)O3)nn2)c1 | -10.8% [at 20 µM]
89 | CCOc1ncccc1C(=O)NCCc1ccc(S(N)(=O)=O)cc1 | -2.5%
90 | Oc1ccc(N=Nc2nc(-c3ccccc3)c(-c3ccccc3)[nH]2)cc1 | 32.4%
91 | C/C(=N\Nc1nc2ccccc2[nH]1)c1ccccn1 | 91.3% (active)
92 | CCC(=O)OCCNc1cc(SCCC(=O)OC)c2nonc2c1[N+](=O)[O-] | 5.5%
